High-throughput results: PubChem BioAssay, several laboratories
RN4220 kill: kills Staphylococcus aureus RN4220. S. aureus RN4220 growth, OD600, 16 h. inhibition, % (no concentration beside the values). 0.33% of 330,000 active. AID 1259311; in the data active = inhibition above about 85%;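 note: plate controls were untreated cells for no effect and reference antibiotic for full effect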
Sa ugtP lethal: kills S. aureus RN4220 lacking UgtP. S. aureus RN4220 ugtP deletion, OD600 growth, 16 h. growth inhibition, % (concentration not given with the values). 0.54% of 330,000 active. AID 1259309; in the data active = growth inhibition above about 68%;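 note: plate controls were untreated wells for no effect and antibiotic for full effect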
Mtb hypoxia rep: reduces hypoxia-regulated biosensor signal in M. tuberculosis | fluorescence inhibition, % (no concentration beside the values) | M. tuberculosis hypoxia-regulated fluorescent reporter, fluorescence | 0.1% of 300,000 active; in the data active = fluorescence inhibition mostly above about 23%, no sharp cut-off; inactive = mostly below about 17%
MazEF act: increases E. coli MazEF RNase cleavage of RNA; 0.32% of 350,000 active; activation, % at 20 µM; FAM/BHQ RNA-DNA oligo cleavage fluorescence, 5 h; AID 504720; P0AE70; in the data active = activation above about 50%
PfHsp40 rescue: compounds rescuing yeast from Plasmodium falciparum HSP40 toxicity; S. cerevisiae expressing PfHsp40, growth rescue, ATP luminescence; growth rescue, % at 12.5 µM; 0.68% of 340,000 active; AID 504582; in the data active = growth rescue above about 28%, passing the limit was not always enough;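 note: yeast W303a lacking pdr1 and pdr3 grown in galactose medium; growth measured after three days at 30 °C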
TcdB GH inh: blocks C. difficile toxin B glycohydrolase activity. TcdB glycohydrolase enzymatic assay, plate reader. inhibition, % at 9.99 µM. 0.24% of 350,000 active. AID 652162; in the data active = inhibition above about 10%
* = called active by the depositor; ? = inconclusive; / = no result given; + = active, no number. The list is not random: actives were taken first. Their share in the collection is about 1.3%.

SMILES | RN4220 kill | Sa ugtP lethal | Mtb hypoxia rep | MazEF act | PfHsp40 rescue | TcdB GH inh
C[C@]12CCC(=O)C=C1CCC1C2C(O)C[C@@]2(C)C1CC[C@]2(O)C(=O)COC(=O)CCC(=O)O (some centres not stated) | 8.7 | 5.7 | 7.0 | / | / | /
C[C@H]1CN([C@@H](C)CO)S(=O)(=O)c2ccc(C#CC(C)(C)O)cc2O[C@H]1CN(C)C | / | / | / | / | / | 1.5
COc1ccc(C(=O)NNC(=O)c2cc(C)nc3ccccc23)cc1 | 3.3 | -7.8 | -1.7 | 6.7 | 0.0 | -2.1
CC(=O)/C(N=Nc1cc(C)ccc1O)=C(\C)O | 5.0 | 7.7 | 4.9 | 104.8* | 0.4 | -0.7
OC(CNCC(c1ccc(Cl)cc1Cl)c1c[nH]c2ccccc12)c1ccccc1 (configuration not stated) | 99.7* | 96.8* | -2.8 | -25.4 | 0.6 | 0.8
O=C(CNS(=O)(=O)c1ccc([N+](=O)[O-])cc1)N/N=C\c1ccc(O)cc1 | / | / | / | 3.9 | -0.7 | 13.6*
O=C(Nc1ccc(Cl)cn1)c1cccc(S(=O)(=O)N2CCCCCC2)c1 | / | / | / | -2.4 | / | 0.6
CCOc1ccc2ccccc2c1C=NNC(=O)OC | 6.1 | 19.5 | 0.8 | / | / | /
CCC(=O)Nc1ccc(SC#N)cc1C | 11.4 | 8.1 | 13.3 | 1.1 | 91.2* | 0.6
Cc1ccc(C(C)NC(=S)NCc2ccc(F)cc2)cc1C (configuration not stated) | -6.2 | -1.3 | -0.7 | -0.7 | 11.0 | -1.5
O=C(O)c1cccc(-n2cccc2C=C2C(=O)c3ccccc3C2=O)c1 | 6.5 | -2.2 | 10.3 | -28.1 | -0.2 | 0.0
C[C@@H]1CCCCO[C@H](CN(C)S(=O)(=O)c2ccc(Cl)cc2)[C@H](C)CN([C@@H](C)CO)C(=O)c2cc(NC(=O)CCC(F)(F)F)ccc2O1 | / | / | / | / | / | 1.1
Nc1c(C(=O)Nc2nc3ccccc3s2)sc2nc(-c3cccs3)ccc12 | 79.7 | 99.3* | 8.0 | -53.0 | -1.0 | /
Cc1cc(C(=O)NN=C2CCCC(=O)C2)c2ccccc2n1 | 0.9 | 1.0 | 0.9 | / | / | /
CC(C)OC(=O)/C(C#N)=C/c1ccc(-c2ccc(SC(F)F)cc2)o1 | / | / | / | 139.8* | -0.6 | /
COc1cccc(C(C)=C2SC(=S)NC2=O)c1 | / | / | / | -11.1 | 83.4* | 1.9
O=C(c1ccc(S(=O)(=O)N2CCCCCC2)cc1)N1CCC(CN2C(=O)c3cccc4cccc(c34)C2=O)CC1 | -3.9 | -12.3 | 12.5 | -20.4 | 43.6* | /
Cc1c(CCOC(=O)C23CC4CC(CC(C)(C4)C2)C3)sc[n+]1Cc1ccccc1 | 68.7 | 100.2* | 5.0 | 9.6 | -1.2 | /
O=C(NN=Cc1ccc([N+](=O)[O-])o1)c1cc(-c2cccc(Br)c2)nc2ccccc12 | 115.4* | 100.3* | / | / | / | /
C#CCOCCOCCOCCNc1nc(N2CCN(C(=O)C(CCC(=O)O)n3cc(C(N)CC(C)C)nn3)CC2)nc(N2CCN(C(=O)C(C(C)CC)n3cc(C(N)CC(C)C)nn3)CC2)n1 (configuration not stated) | 7.9 | -0.4 | -1.0 | / | / | /
COc1cc(/C=C(\C#N)C(=O)N2CCOCC2)cc(Br)c1O | 2.0 | 3.3 | -13.2 | -6.2 | -0.1 | 0.8
N#Cc1ccc(-c2cccnc2)nc1SCC(=O)c1ccccc1 | 5.1 | -14.3 | -1.1 | + | 0.7 | 3.5
O=C1c2cccc3cccc(c23)C(=O)N1CCN1CCN(C(=S)Nc2ccccc2)CC1 | 92.7* | 97.8* | 13.0 | 7.0 | 0.2 | /
CCOC(=O)c1ccc(NC(=O)/C=C/c2cccs2)cc1 | 1.4 | -20.2 | -5.3 | 11.3 | 164.1* | 0.2
FC(F)Sc1ccc(NC(=S)NCC2CCCCC2)cc1 | 99.1* | 99.6* | -1.9 | 2.5 | 0.1 | 0.2
SMILES | RN4220 kill | Sa ugtP lethal | Mtb hypoxia rep | MazEF act | PfHsp40 rescue | TcdB GH inh
O=c1oc2cc(O)c(Cl)cc2c2ccccc12 | 4.7 | -9.2 | 6.2 | 8.0 | 3.6 | /
CCC(=O)N[C@H]1CC[C@H](CC(=O)NCc2ccc(OC)cc2)O[C@H]1CO | / | / | / | / | / | -0.3
CC(=NNC(=S)N1CCN(c2ccccn2)CC1)c1nccs1 | / | / | / | 11.9 | 108.4* | /
O=C(O)C(O)C(O)C(=O)O (configuration not stated) | 5.4 | 6.8 | 2.1 | / | / | /
Cn1nc(C(F)(F)F)c(C=NOCc2c(Cl)cccc2Cl)c1Cl | 3.7 | 92.6* | 1.0 | / | / | /
COc1cccc(/C=N/NC(=O)c2cc(-c3cccn3C)n[nH]2)c1O | / | / | / | -3.2 | 160.3* | -1.3
O=[N+]([O-])c1cccc(C=NNc2ccccc2)c1 | 2.3 | -2.6 | 11.9 | 15.0 | ? | -5.2
C=CCn1c(C)cc(C(=O)COC(=O)CCc2cc(OC)c(OC)c(OC)c2)c1C | 4.2 | 8.2 | 5.7 | 14.2 | 2.6 | 12.5*
CC(=O)N1C(=O)C(=C2C=C(C)OC(C)=C2)c2ccccc21 | 5.1 | 2.7 | 12.1 | + | -1.4 | /
CC(C)(C)c1cc(-c2nc(N)nc(N)n2)c(O)c(C(C)(C)C)c1 | 29.6 | 83.4 | 10.1 | 4.5 | 225.4* | 0.2
Cc1ccc(-c2ccc3c(c2)O[C@@H](CN(C)C(=O)Nc2ccc(F)cc2)[C@H](C)CN([C@@H](C)CO)S3(=O)=O)cc1 | / | / | / | / | / | 0.8
O=C1/C(=C\c2ccncc2)N2CCC1CC2 | 2.2 | 0.0 | -7.1 | -20.7 | / | -1.0
O=c1[nH]c(NN=Cc2ccc3c(c2)OCO3)nc2ccccc12 | 3.8 | -17.7 | -9.0 | / | / | /
CCCNC(=O)N(C)C[C@@H]1Oc2ncc(-c3ccccc3F)cc2C(=O)N([C@H](C)CO)C[C@@H]1C | / | / | / | / | / | 0.6
CCOC(=O)NC(=O)C(C#N)=NNc1ccc(Cl)cc1 | 2.4 | 2.2 | / | / | / | /
Clc1ccc(OCCCNCc2ccccc2)c2ccccc12 | 100.0* | 95.2* | 12.1 | 10.6 | 1.2 | 1.1
C(=Nn1cnnc1)c1cccc(Oc2ccccc2)c1 | -0.2 | 5.4 | 5.7 | / | / | /
CC(=O)NCCNC(=O)C1Cc2c(-c3ccccc3Oc3ccccc3)ccnc2O1 (configuration not stated) | / | / | / | / | / | 3.9
CC(=N/O)/C(=N\O)c1ccc(C)o1 | / | / | / | 8.6 | 242.2* | /
CC1Oc2cc3oc4c(O)c(O)ccc4c(=O)c3c(O)c2C1(C)C (configuration not stated) | -1.6 | 1.5 | / | -3.0 | 334.7* | /
C=CCc1cc(C=O)cc(OC)c1OCc1ccc(Cl)cc1 | -4.1 | 86.1* | / | -11.5 | 3.1 | /
CN1C(=O)c2cc(NC(=O)c3ccc(F)cc3)ccc2OC[C@@H]2O[C@H](CC(=O)NCC3CC3)CC[C@@H]21 | / | / | / | / | / | -1.1
